Assay results taken from the supplement of paper PMC8253809.
Values joined by “and” are separate entries in the source; they are usually repeats but may differ in a detail not shown here. Identical values can stand only once.

Experiments:
Assay in all cases: growth inhibition (% activity, log2 RLU normalised to DMSO / staurosporine); higher = more growth inhibition
Settings in all cases: 33 µM
[1] = test system: DIPGX29 (H3.3 K27M diffuse intrinsic pontine glioma line)
Procedure, shortened: (§1)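 On Geltrex-coated 384-well plates, pHGG cell lines and H9-derived neural stem cells were grown with approved drugs pinned in at a single final concentration of about 33 μM, in triplicate, for 7 days at 37 °C, 5% CO2. Per-plate normalisation of log2-transformed CellTiter-Glo luminescence to % activity between solvent and positive control wells followed. Each growth-inhibition value is the median over the replicates.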

[2] = test system: DIPGX37 (H3.3 K27M diffuse intrinsic pontine glioma line)
Procedure, shortened: as §1

[3] = test system: DIPGX7 (H3.3 K27M diffuse intrinsic pontine glioma line)
Procedure, shortened: as §1

[4] = test system: DIPGX9 (diffuse intrinsic pontine glioma line)
Procedure, shortened: as §1

[5] = test system: HGGX39 (paediatric high-grade glioma line)
Procedure, shortened: as §1

[6] = test system: HGGX6 (H3.3 G34R paediatric high-grade glioma line)
Procedure, shortened: as §1

[7] = test system: HNSC
Procedure, shortened: as §1

[8] = test system: SUDIPGIV (diffuse intrinsic pontine glioma line)
Procedure, shortened: as §1

[9] = test system: SUDIPGVI (diffuse intrinsic pontine glioma line)
Procedure, shortened: as §1

[10] = test system: SUDIPGXIII (diffuse intrinsic pontine glioma line)
Procedure, shortened: as §1

Structure (SMILES)	growth inhibition [1]	growth inhibition [2]	growth inhibition [3]	growth inhibition [4]	growth inhibition [5]	growth inhibition [6]	growth inhibition [7]	growth inhibition [8]	growth inhibition [9]	growth inhibition [10]
C=C1c2cccc(O)c2C(O)=C2C(=O)[C@]3(O)C(O)=C(C(N)=O)C(=O)[C@@H](N(C)C)[C@@H]3[C@@H](O)[C@H]12	-0.484%	2.83%	-0.0391%	-1.06%	2.68%	-0.509%	0.179%	2.28%	-1.04%	1.14%
C[C@@]12C[C@@]3(O)O[C@@H](O1)[C@]1(COC(=O)c4ccccc4)[C@H]3C[C@@]12O[C@@H]1O[C@H](CO)[C@@H](O)[C@H](O)[C@H]1O	-0.664%	0.987%	-0.876%	1.21%	-0.682%	1.84%	-1.36%	-1.25%	0.677%	-13.1%
O=C([O-])CC(O)(CC(=O)[O-])C(=O)[O-].O=C([O-])CC(O)(CC(=O)[O-])C(=O)[O-].[Bi+3].[K+].[K+].[K+].[K+].[K+]	-1.08%	-0.559%	-0.17%	0.156%	-0.856%	0.952%	-0.691%	-1.2%	-0.266%	-15.3%
CCCC(=O)[O-].[Na+]	-1.17%	-2.44%	-0.966%	0.792%	0.723%	0.649%	-2.84%	-1.12%	0.269%	0.879%
CCC(C)(C)c1ccc(CC(C)CN2C[C@@H](C)O[C@@H](C)C2)cc1 (stereo partly drawn)	9.06%	6.3%	36.9%	0.0137%	15.3%	11.1%	8.57%	11.7%	-11.5%	-7.54%
CCc1cc(C(N)=S)ccn1	-2.89%	-1.22%	-0.907%	-2.73%	-1.46%	-1.03%	-5.37%	-0.99%	-3.57%	-0.39%
C[C@H]1O[C@H](O[C@H]2[C@H](O)[C@@H](O)[C@@H](O[C@H]3[C@H](O)[C@@H](O)C(O)O[C@@H]3CO)O[C@@H]2CO)[C@H](O)[C@@H](O)[C@@H]1N[C@H]1C=C(CO)[C@@H](O)[C@H](O)[C@H]1O (stereo partly drawn)	-1.13%	-1.58%	-0.631%	-1.81%	-1.75%	-0.366%	-2.81%	-2.71%	-0.59%	-0.463%
COc1cccc(N(C)C(=S)Oc2ccc3c(c2)CCCC3)n1	2.16%	1.79%	1.25%	2.82%	2.33%	1.82%	1.51%	0.755%	2.8%	1.12%
CN(Cc1cc(Br)cc(Br)c1N)C1CCCCC1	2.48%	1.22%	4.28%	3.08%	5.14%	1.81%	7.22%	3.97%	3.03%	-1.94%
CC/C(=C(/CC)c1ccc(O)cc1)c1ccc(O)cc1	-0.353%	0.261%	1.61%	0.802%	-1.26%	-0.016%	-1.62%	0.624%	0.165%	-10.6%
CC/C(=C(\c1ccccc1)c1ccc(OCCN(C)C)cc1)c1ccccc1	7.72%	1.28%	12.1%	3.63%	11.1%	10.5%	21%	7.38%	5.56%	2.99%
C=C1/C(=C\C=C2/CCC[C@]3(C)[C@@H]([C@H](C)CCCC(C)(C)O)CC[C@@H]23)C[C@@H](O)C[C@@H]1O	2.73%	4.49%	6.36%	1.22%	5.14%	4.52%	2.64%	9.51%	2.83%	-1.15%
CC(C)(O/N=C(\C(=O)N[C@@H]1C(=O)N2C(C(=O)[O-])=C(C[n+]3ccccc3)CS[C@H]12)c1csc(N)n1)C(=O)O	-0.082%	3.29%	2.31%	0.416%	1.23%	-0.0518%	1.13%	-0.671%	2.58%	0.376%
COc1ccc(Cl)cc1C(=O)NCCc1ccc(S(=O)(=O)NC(=O)NC2CCCCC2)cc1	-0.549%	1.98%	-0.628%	-1.16%	1.11%	0.0176%	2.28%	0.343%	1.26%	-1.12%
Nc1nc(CC(=O)Nc2ccc(CCNC[C@H](O)c3ccccc3)cc2)cs1	0.527%	0.899%	-0.176%	0.63%	1.04%	-0.0848%	-1.35%	-0.627%	0.0605%	0.226%
CS(=O)(=O)CCNCc1ccc(-c2ccc3ncnc(Nc4ccc(OCc5cccc(F)c5)c(Cl)c4)c3c2)o1	6.23% and 13.7%	3.79% and 6.67%	8.64% and 16.6%	4.74% and 6.77%	7.08% and 12.7%	3.29% and 14.5%	–	3.14% and -0.238%	-6.01% and 3.84%	0.448% and 1.79%
CN1c2cc(O)c(N=NC(N)=O)cc2CC1S(=O)(=O)O (stereo not drawn)	-0.566%	-0.439%	-0.368%	-0.808%	-0.659%	0.668%	-5.18%	-0.34%	0.422%	-12.4%
O=c1[nH]c(=O)n([C@H]2C[C@H](O)[C@@H](CO)O2)cc1C(F)(F)F	-1.08%	0.535%	-1.11%	5.19%	8.23%	-0.706%	57.7%	13.1%	-3.24%	2.3%
Oc1cc(O)c(Cl)cn1	-1.47%	-1.68%	-1.58%	-0.302%	-2.27%	0.219%	-3.27%	-2.24%	-1.42%	0.7%
N=C(N)NC(=O)c1nc(Cl)c(N)nc1N	1.79% and -1.36%	1.85% and 0.649%	1.7% and 0.904%	2.64% and 0.337%	2.38% and 4%	-0.794% and 0.512%	–	7.17% and 6.85%	2.25% and 2.53%	-0.984% and -0.159%
CCCCCOC(=O)Nc1nc(=O)n([C@@H]2O[C@H](C)[C@@H](O)[C@H]2O)cc1F	-0.544%	1.13%	0.087%	0.193%	1.46%	0.0555%	-0.694%	-0.463%	0.998%	1.54%
CNC(=O)CN(CCN(CCN(CC(=O)[O-])CC(=O)NC)CC(=O)[O-])CC(=O)[O-].[Gd+3]	-2.04%	-0.306%	-1.48%	-2.31%	-1.74%	1.15%	-6.04%	-1.08%	-1.67%	0.753%
CNC(=O)c1ccccc1Sc1ccc2c(/C=C/c3ccccn3)n[nH]c2c1	12.6%	6.36%	11.4%	17.5%	10.9%	20.3%	60.4%	4.73%	0.631%	5.66%
CCn1nc(C(=O)O)c(=O)c2cc3c(cc21)OCO3	0.16%	0.624%	-0.169%	-0.854%	0.711%	1.66%	0.841%	-0.519%	-0.803%	0.089%
C=CC[C@@H]1/C=C(\C)C[C@H](C)C[C@H](OC)[C@H]2O[C@@](O)(C(=O)C(=O)N3CCCC[C@H]3C(=O)O[C@H](/C(C)=C/[C@@H]3CC[C@@H](O)[C@H](OC)C3)[C@H](C)[C@@H](O)CC1=O)[C@H](C)C[C@@H]2OC	1.19%	-1.52%	3.82%	4.63%	9.14%	3.03%	6.43%	4.72%	5.58%	2.59%
CC(C)NCC(O)c1ccc(O)c(O)c1 (stereo not drawn)	-3.68%	-0.899%	-1.64%	-0.316%	-1.58%	0.187%	-3.47%	-0.959%	-4.2%	-0.909%
COC(=O)C1=C(C)NC(C)=C(C(=O)OCC(C)C)C1c1ccccc1[N+](=O)[O-] (stereo not drawn)	1.94%	1.14%	0.789%	2.65%	5%	3.46%	5.72%	0.591%	3.16%	2.06%
CC(=O)Oc1ccccc1C(=O)Nc1ncc([N+](=O)[O-])s1	0.503%	4.15%	3.15%	1.52%	3.31%	1.98%	7.17%	3.07%	1.06%	63.6%
